Screening results from PubChem BioAssay.
Rows were chosen to be rich in hits. Some 1.6% of all compounds tested hit in one or more screens of this group.
Redox H2O2 prof: compounds producing H2O2 with reducing agent – biochemical, NIH compound library profiling, artefact control for MLSCN library redox annotation, primary screen. AID 878, 2007. activation, % at 10 µM. 200,000 tested, 0.03% active. DTT-dependent redox cycling H2O2, phenol red/HRP absorbance; 100% = 100 µM peroxide control, 0% = buffer;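 active = activation of at least 50% relative to the plate's high and low controls in the primary single-dose screen; inactive = activation below 50%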;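 also: compound incubated with DTT at 0.8 mM final as the reducing agent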
Arbovirus inh: antivirals against arbovirus infection, primary screen, cell-based, full library, 10K replicate subset; arbovirus infection cell-based antiviral screen; AID 1251, 2008; inhibition, % at 10 µM; 200,000 tested, 0.37% active; in the data active = inhibition above about 30%
S1P4 ag: S1P4 receptor agonists, primary screen, cell-based | activation, % at 4.98 µM | 220,000 tested, 0.35% active | Sphingosine 1-phosphate receptor 4 (Homo sapiens), O95977 | S1P4-expressing cell line, agonist reporter assay; in the data active = activation above about 11%
p97 ATPase inh: inhibitors of human p97 ATPase, primary screen, biochemical. inhibition, % at 8 µM. Transitional endoplasmic reticulum ATPase (Homo sapiens), P55072. 220,000 tested, 0.42% active. recombinant p97 ATPase, Kinase-Glo ATP luminescence, 3 h; in the data active = inhibition above about 15%
S1P3 antag: S1P3 receptor antagonists, primary screen, cell-based; Sphingosine 1-phosphate receptor 3 (Homo sapiens), Q99500; CHO S1P3 NFAT-BLA reporter, FRET fluorescence, antagonist mode; inhibition, % at 4.98 µM; 170,000 tested, 0.27% active;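 active = inhibition above the plate cutoff, the mean inhibition of test wells on that plate plus 3 SD, cut at about 28% in these data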;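 also: cells challenged with S1P at its EC80 of 0.8 µM; blue over green emission ratio from cleaved BLA substrate after 4 h stimulation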
S1P4 antag: S1P4 receptor antagonists, primary screen, cell-based. Sphingosine 1-phosphate receptor 4 (Homo sapiens), O95977. S1P4-expressing cells, antagonist mode, reporter read-out. inhibition, % at 4.98 µM. 220,000 tested, 0.26% active; in the data active = inhibition above about 29%
S1P4 antag conf: S1P4 receptor antagonists, human, confirmation, cell-based. inhibition, % at 4.98 µM. shares compounds with S1P4 antag. 520 tested, 71% active. S1P4-expressing cell line, antagonist mode, reporter read-out; in the data active = inhibition above about 30%
S1P1 antagonist: S1P1 receptor antagonists, human, counter-screen for S1P4 antagonist project, cell-based | 520 tested, 37% active | shares compounds with S1P4 antag | inhibition, % at 4.98 µM | cell-based S1P1 antagonist counterscreen, inhibition; in the data active = inhibition above about 40%;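 also: receptor stimulated with S1P near its EC80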
Target sequence (P21453 whole entry, looked up): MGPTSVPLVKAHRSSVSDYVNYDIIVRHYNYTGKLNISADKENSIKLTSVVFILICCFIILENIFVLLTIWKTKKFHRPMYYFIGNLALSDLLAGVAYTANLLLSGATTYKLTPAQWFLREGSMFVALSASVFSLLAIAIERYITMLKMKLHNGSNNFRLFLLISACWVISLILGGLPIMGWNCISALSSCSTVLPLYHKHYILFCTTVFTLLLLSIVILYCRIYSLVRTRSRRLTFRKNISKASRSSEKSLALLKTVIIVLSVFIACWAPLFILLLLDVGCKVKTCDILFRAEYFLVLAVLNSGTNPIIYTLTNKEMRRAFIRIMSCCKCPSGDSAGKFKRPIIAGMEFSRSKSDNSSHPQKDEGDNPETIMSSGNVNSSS
A number is an active result; i = inactive; nt = no result given; ! = repeats disagree.

SMILES	Redox H2O2 prof	Arbovirus inh	S1P4 ag	p97 ATPase inh	S1P3 antag	S1P4 antag	S1P4 antag conf	S1P1 antagonist
CC(=O)Nc1ccc(N=Cc2nc(-c3ccc(C)cc3)oc2O)cc1	i	i	i	i	i	i	nt	nt
Cc1nnc(NC(=O)CCC(=O)N2CCN(CCOc3cccc4ccccc34)CC2)s1	nt	nt	i	i	i	i	nt	nt
CNC(=O)C1C(=S)NC(N)=C(C#N)C1c1ccccc1 (stereo unspecified)	i	i	i	i	nt	i	nt	nt
O=C(COc1ccccc1)Nc1cccc(-c2nc3cc4ccccc4cc3[nH]2)c1	i	i	i	i	nt	i	nt	nt
O=C(CSCCO)Nc1cccc(C(F)(F)F)c1	i	i	i	i	i	36	i	i
COc1ccc(C(=O)/C(=C\c2ccco2)N2C=CC=CC2=C(C#N)C#N)cc1	i	i	i	i	nt	69.7	117.4	41.1
N#CCCN1CCN(Cc2cc(-c3ccccc3)ccc2O)CC1	i	i	i	i	i	39	i	i
Cc1ccc(NC(=O)C(c2ccccc2)N(C)C)cc1Cl (stereo unspecified)	i	i	i	i	i	34	31	i
O=S(=O)(c1ccc(Br)c2nsnc12)N1CCOCC1	i	i	i	i	i	79	39	i
CCC(=O)N1CCN(c2ccc(NC(=O)c3ccc([N+](=O)[O-])o3)cc2)CC1	i	i	i	i	i	78	85	74
COc1ccccc1NC(=O)c1cc2ccc(O)cc2o/c1=N\O	i	i	i	i	i	i	nt	nt
Cc1cc(N(C)C)c(C#N)c(NCc2ccccc2)n1	i	i	i	i	i	35	i	i
CC(=O)n1cc(N(C(=O)CCl)c2ccccc2)c2ccccc21	nt	nt	i	i	i	42.4	100.0	i
CN(c1ccccc1)c1ccc(/C=C/[N+](=O)[O-])cc1	i	i	i	i	i	55.5	119.4	66.5
O=C(O)C1CCCCC1C(=O)Nc1ccc(F)cc1F (stereo unspecified)	i	i	i	i	nt	i	nt	nt
COc1cccc(/C=N/Nc2nnc(C)n2N)c1OCc1ccccc1Cl	i	i	i	i	i	i	nt	nt
COc1ccc(C(=O)NC(=S)NCCO)cc1Br	i	i	i	i	nt	i	nt	nt
CCN(CC)S(=O)(=O)c1cc(NC(=O)Cn2ncc(Cl)c(Cl)c2=O)ccc1C	nt	nt	i	i	i	59.8	71.7	45.6
CC(/C=N/N1CCN(c2ccccc2)CC1)=C\c1ccccc1	i	i	i	i	nt	i	nt	nt
COCCOC(=O)C1=C(C)N=C2SCCC(=O)N2C1c1ccc(OC(=O)c2ccco2)cc1 (stereo unspecified)	i	i	i	i	nt	35	54	52
CSc1nnc2ccc(-c3ccccn3)nn12	i	i	i	i	i	i	nt	nt
Cc1cc(CCN2CCC(=O)NC2=O)ccc1OC(C)C	i	i	i	i	i	i	nt	nt
CC1CC(C)(C)Nc2ccc(N=O)cc21 (stereo unspecified)	i	i	i	i	i	37	50	i
O=C(N/N=C\c1ccccc1)c1ccccc1-n1cccc1	i	i	i	i	i	i	nt	nt
COc1ccc(/C=C(/C(=O)c2ccc(Cl)cc2Cl)n2cncn2)cc1	i	i	i	i	nt	37	i	i
CC(=O)Nc1ccccc1O	i	i	i	i	i	i	nt	nt
COc1ccccc1-c1cc(C(=O)Nc2c(F)cc(F)cc2Br)no1	i	i	i	i	i	41	42	i
NC(=S)N/N=C/c1coc2ccc(Br)cc2c1=O	nt	nt	i	i	i	i	nt	nt
Cc1ccc(C(=O)OCn2ncc(Cl)c(Cl)c2=O)cc1	i	i	i	i	nt	110.9	114.9	62.9
CCOc1cc(S(=O)(=O)NCc2ccccc2)ccc1Br	i	i	i	i	i	i	nt	nt
